Results from the supplement of paper PMC10849652.
About 8,800 targets were measured; listed, in parts, are those with a hit and a random draw of the rest. About 0.5% of all pairs of compound and target were hits. A number with no mark means an inactive call.

How the values were obtained:
Experiment in all cases: log2 fold change, soluble protein after heating vs DMSO (PISA); higher = thermal stabilisation; K562 lysate, 10 uM; active = over 0.2 and 3.5 SD of the protein, either way, in both replicates (recomputed)
[1] = compound: C#Cc1cccc(Nc2ncnc3cc(OCCOC)c(OCCOC)cc23)c1 [erlotinib]
Summary of the method: (§1)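 Soluble protein was defined as the supernatant remaining after 21,000xg for 90 min, following pooling of heated aliquots and adjustment to 0.5% NP-40 at 4°C. Before that, crude K562 extract at 1 mg/mL protein in PBS pH 7.4 with 1 mM MgCl2 was treated with 10 μM compound for 30 min and heated for 3 min across 48°C-58°C. Quantification used TMTpro 16plex LC-MS/MS with channel sums equalised, and values are log-two fold changes in thermal stability relative to solvent controls from duplicates.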

[2] = compound: C/C(=N\NC(=O)C1=CC(=CC=C1)S(=O)(=O)N2CCOCC2)/C3=C(C=CC(=C3)Cl)O
Summary of the method: as §1

[3] = compound: C1=CC(=CC=C1C2=NC3=C(N2)C=C(C=C3)C(=O)N)OC4=CC=C(C=C4)Cl
Summary of the method: as §1

[4] = compound: C1=CC2=C(C=CC(=C2)/C=C\3/C(=O)NC(=NCC4=CC=CS4)S3)N=C1
Summary of the method: as §1

[5] = compound: C1=CC2=NC=CN=C2C=C1/C=C/3\C(=O)NC(=O)S3
Summary of the method: as §1

[6] = compound: C1=CC=C(C=C1)C2=NC(=C(N2)C3=CC=NC=C3)C4=CC(=C(C=C4)Cl)O
Summary of the method: as §1

[7] = compound: C1=CC=C2C(=C1)C3=NNC4=CC=CC(=C43)C2=O
Summary of the method: as §1

[8] = compound: C1CCN(C1)C(=O)NC2=CC=CC(=C2)NC3=NC=C(C(=N3)NCCC4=CN=CN4)Br
Summary of the method: as §1

[9] = compound: C1CN(CCC1(CC2=CC=C(C=C2)Cl)N)C3=NC=NC4=C3C=CN4
Summary of the method: as §1

[10] = compound: C1COCCN1CCN2C3=CC=CC=C3N=C2NC(=O)C4=CC(=CC=C4)[N+](=O)[O-] [IRAK-1-4 Inhibitor I]
Summary of the method: as §1

[11] = compound: C=CC(=O)N1CCC[C@@H](n2nc(-c3ccc(Oc4ccccc4)cc3)c3c(N)ncnc32)C1 [ibrutinib]
Summary of the method: as §1

[12] = compound: CC(=O)c1cnc2ccc(-c3cc(Cl)c(O)c(Cl)c3)nc2c1N[C@H]1CC[C@H](CN(C)C)CC1
Summary of the method: as §1

[13] = compound: CC(C)(C)Cn1c(N)nc2ccc(-c3[nH]c(C(C)(C)C)nc3-c3ccc(F)cc3)nc21 [ralimetinib]
Summary of the method: as §1

[14] = compound: CC(C)(O)CC(=O)NCCn1ccc2ncnc(Nc3ccc(Oc4cccc(C(F)(F)F)c4)c(Cl)c3)c21
Summary of the method: as §1

[15] = compound: CC(C)C1=C2N=C(C=C(N2N=C1)NCC3=CC=CC=C3)NCCCCCCN
Summary of the method: as §1

[16] = compound: CC1=C(C(CC(=O)N1)C2=CC=C(C=C2)C(F)(F)F)C(=O)NC3=C(C=C4C(=C3)C=NN4)F
Summary of the method: as §1

[17] = compound: CC1=C(C2=C(C=C1)C(=O)C3=CC=CC=C3N2CCCN)C
Summary of the method: as §1

[18] = compound: CC1=C(C=C(C=C1)NC(=O)C2=CC(=CC=C2)C(C)(C)C#N)NC3=CC4=C(C=C3)N=CN(C4=O)C
Summary of the method: as §1

[19] = compound: CC1=C(C=C(C=C1)NC(=O)C2=CC(=CC=C2)N(C)C)NC(=O)C3=CC=C(C=C3)O
Summary of the method: as §1

[20] = compound: CC1=CC=C(C=C1)SC2=C3C=C(SC3=CN=C2)C(=O)N
Summary of the method: as §1

UniProt P62942, sequence (P62942 whole entry, looked up): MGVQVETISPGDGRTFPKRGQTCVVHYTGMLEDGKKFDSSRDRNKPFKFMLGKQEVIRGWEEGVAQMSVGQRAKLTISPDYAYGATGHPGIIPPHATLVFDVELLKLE
UniProt Q9UBQ6, sequence (Q9UBQ6 whole entry, looked up): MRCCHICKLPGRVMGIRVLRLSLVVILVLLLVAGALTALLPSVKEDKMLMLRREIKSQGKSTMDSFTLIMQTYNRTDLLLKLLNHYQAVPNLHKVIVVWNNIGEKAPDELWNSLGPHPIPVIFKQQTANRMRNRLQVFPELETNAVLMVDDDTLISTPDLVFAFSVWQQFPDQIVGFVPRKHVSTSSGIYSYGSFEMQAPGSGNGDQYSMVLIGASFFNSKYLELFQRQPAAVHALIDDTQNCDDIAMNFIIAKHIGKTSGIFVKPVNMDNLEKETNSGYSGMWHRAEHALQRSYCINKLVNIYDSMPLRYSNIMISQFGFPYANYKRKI
UniProt Q9GZT9, sequence (Q9GZT9 whole entry, looked up): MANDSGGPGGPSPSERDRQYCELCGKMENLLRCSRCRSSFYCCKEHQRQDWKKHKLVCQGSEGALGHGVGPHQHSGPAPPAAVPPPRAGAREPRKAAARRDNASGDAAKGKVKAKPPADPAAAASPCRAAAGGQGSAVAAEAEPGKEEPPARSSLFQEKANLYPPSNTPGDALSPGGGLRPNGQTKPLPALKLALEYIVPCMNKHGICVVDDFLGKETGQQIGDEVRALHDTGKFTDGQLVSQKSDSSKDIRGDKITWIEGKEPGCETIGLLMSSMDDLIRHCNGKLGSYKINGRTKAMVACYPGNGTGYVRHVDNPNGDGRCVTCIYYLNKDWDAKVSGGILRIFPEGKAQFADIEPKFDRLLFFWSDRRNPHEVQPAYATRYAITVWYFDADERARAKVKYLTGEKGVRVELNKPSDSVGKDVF
UniProt P34913, sequence (P34913 whole entry, looked up): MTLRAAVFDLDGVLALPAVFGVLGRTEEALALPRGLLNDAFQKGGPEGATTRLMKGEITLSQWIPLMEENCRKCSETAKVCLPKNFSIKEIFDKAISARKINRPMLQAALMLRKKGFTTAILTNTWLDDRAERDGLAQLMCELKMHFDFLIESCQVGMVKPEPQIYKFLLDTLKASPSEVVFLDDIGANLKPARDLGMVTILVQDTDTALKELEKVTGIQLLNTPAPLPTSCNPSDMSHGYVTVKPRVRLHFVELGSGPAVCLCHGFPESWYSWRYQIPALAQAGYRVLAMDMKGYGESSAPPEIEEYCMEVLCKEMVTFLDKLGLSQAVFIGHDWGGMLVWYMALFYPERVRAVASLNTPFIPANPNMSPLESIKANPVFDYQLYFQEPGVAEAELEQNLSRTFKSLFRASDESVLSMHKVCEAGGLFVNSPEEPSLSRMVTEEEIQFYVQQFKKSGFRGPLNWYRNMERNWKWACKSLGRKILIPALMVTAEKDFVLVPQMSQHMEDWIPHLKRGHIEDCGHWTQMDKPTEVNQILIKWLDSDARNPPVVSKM
UniProt Q13011, sequence (Q13011 whole entry, looked up): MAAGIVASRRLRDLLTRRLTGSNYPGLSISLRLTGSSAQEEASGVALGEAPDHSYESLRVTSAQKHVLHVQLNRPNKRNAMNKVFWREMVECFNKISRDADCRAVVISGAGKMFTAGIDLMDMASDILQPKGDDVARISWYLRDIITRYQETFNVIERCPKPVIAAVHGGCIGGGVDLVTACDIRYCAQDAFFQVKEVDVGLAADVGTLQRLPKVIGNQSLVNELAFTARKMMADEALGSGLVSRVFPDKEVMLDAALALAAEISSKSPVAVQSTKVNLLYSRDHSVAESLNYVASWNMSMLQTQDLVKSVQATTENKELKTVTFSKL
UniProt P04406, sequence (P04406 whole entry, looked up): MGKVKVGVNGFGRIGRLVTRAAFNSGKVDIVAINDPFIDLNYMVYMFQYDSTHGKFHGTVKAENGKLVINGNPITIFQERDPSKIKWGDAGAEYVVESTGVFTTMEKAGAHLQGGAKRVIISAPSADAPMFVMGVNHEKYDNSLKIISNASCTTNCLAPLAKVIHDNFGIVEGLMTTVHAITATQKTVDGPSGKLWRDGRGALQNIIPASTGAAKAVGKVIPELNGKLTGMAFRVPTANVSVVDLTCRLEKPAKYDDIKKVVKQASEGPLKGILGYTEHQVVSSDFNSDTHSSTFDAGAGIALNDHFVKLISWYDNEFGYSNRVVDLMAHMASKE
UniProt Q9NYY8, sequence (Q9NYY8 whole entry, looked up): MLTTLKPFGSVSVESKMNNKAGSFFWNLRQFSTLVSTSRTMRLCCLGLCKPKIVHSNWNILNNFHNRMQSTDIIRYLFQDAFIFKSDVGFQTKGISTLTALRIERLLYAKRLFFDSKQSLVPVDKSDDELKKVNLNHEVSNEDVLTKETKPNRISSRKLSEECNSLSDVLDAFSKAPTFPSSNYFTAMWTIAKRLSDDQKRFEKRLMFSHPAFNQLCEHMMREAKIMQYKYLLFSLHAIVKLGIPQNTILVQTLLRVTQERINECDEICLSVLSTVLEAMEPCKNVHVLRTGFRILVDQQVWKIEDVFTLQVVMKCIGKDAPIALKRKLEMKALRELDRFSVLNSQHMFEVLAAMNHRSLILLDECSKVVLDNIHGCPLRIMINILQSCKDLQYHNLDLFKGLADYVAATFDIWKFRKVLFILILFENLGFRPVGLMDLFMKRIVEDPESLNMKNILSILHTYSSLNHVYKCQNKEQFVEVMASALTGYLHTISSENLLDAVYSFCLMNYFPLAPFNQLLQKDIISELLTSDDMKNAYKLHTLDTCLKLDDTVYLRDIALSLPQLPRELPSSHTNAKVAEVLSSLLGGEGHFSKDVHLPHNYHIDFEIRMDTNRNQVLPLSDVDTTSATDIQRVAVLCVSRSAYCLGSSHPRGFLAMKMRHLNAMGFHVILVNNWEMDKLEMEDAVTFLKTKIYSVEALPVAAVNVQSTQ
UniProt O00471, sequence (O00471 whole entry, looked up): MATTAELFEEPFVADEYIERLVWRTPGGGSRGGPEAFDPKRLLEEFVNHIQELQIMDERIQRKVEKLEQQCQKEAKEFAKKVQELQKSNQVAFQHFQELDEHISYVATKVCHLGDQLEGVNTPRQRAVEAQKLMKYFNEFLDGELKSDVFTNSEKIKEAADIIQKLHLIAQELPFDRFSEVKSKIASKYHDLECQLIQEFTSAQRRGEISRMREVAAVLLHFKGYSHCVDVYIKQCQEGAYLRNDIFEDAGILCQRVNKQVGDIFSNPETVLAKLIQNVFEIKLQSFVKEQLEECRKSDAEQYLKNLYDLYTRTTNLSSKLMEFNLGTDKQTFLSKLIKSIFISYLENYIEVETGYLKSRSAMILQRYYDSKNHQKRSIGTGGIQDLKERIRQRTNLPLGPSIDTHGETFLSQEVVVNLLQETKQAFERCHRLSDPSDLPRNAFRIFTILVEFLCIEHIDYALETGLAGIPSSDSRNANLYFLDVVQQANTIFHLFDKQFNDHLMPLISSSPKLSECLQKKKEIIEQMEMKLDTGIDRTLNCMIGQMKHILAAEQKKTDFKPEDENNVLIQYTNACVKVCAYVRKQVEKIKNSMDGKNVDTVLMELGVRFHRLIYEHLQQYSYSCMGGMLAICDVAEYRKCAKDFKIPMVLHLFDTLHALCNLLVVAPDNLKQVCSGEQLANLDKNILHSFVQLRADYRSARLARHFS
UniProt Q15125, sequence (Q15125 whole entry, looked up): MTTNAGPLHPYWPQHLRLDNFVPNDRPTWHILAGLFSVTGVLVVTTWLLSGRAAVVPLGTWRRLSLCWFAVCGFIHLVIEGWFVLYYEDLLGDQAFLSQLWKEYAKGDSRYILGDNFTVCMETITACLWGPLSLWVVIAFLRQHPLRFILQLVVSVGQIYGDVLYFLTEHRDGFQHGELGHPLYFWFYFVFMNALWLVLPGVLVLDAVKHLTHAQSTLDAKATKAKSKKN
UniProt O14893, sequence (O14893 whole entry, looked up): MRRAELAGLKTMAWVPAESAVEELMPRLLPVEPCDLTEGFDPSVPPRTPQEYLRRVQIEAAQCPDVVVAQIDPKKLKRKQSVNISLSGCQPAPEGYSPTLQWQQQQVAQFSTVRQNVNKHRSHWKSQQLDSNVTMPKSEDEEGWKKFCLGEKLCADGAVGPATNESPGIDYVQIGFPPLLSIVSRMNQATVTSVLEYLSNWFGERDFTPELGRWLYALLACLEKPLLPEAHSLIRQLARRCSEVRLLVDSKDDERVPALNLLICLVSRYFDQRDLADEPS
UniProt Q96G46, sequence (Q96G46 whole entry, looked up): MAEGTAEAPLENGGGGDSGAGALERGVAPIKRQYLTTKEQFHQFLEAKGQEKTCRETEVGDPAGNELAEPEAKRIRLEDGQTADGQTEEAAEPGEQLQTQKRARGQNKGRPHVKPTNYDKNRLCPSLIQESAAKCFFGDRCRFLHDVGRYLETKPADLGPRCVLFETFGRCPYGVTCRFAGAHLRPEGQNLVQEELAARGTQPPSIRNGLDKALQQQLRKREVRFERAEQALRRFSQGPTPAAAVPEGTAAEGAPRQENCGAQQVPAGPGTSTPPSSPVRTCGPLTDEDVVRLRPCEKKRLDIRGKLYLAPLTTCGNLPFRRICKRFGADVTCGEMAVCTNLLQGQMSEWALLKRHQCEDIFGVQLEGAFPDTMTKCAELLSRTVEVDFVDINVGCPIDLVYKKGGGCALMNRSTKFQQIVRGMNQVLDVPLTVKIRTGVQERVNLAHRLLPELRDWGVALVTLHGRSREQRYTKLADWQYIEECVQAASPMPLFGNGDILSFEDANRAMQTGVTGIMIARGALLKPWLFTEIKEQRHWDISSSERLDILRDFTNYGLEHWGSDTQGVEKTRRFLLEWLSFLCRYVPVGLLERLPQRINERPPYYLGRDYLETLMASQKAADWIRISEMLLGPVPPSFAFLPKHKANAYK

| Target | log2 fold change [1] | log2 fold change [2] | log2 fold change [3] | log2 fold change [4] | log2 fold change [5] | log2 fold change [6] | log2 fold change [7] | log2 fold change [8] | log2 fold change [9] | log2 fold change [10] | log2 fold change [11] | log2 fold change [12] | log2 fold change [13] | log2 fold change [14] | log2 fold change [15] | log2 fold change [16] | log2 fold change [17] | log2 fold change [18] | log2 fold change [19] | log2 fold change [20] |
| --- | --- | --- | --- | --- | --- | --- | --- | --- | --- | --- | --- | --- | --- | --- | --- | --- | --- | --- | --- | --- |
| FAM83A (UniProt Q86UY5) | 0 | 0.168 | 0.097 | 0.038 | -0.054 | -0.107 | -0.031 | -0.062 | 0.008 | 0.019 | 0.125 | 0.006 | 0.008 | 0.053 | -0.06 | 0.018 | 0.023 | 0.035 | -0.023 | 0.026 |
| FASTKD2 (UniProt Q9NYY8) | 0.028 | 0.041 | -0.005 | 0.03 | 0.019 | -0.007 | -0.018 | 0.013 | 0.002 | 0.016 | -0.008 | -0.006 | -0.004 | -0.039 | -0.013 | 0.003 | -0.007 | 0.034 | -0.001 | 0.024 |
| EXOC5 (UniProt O00471) | 0.022 | -0.021 | -0.041 | 0.033 | -0.006 | -0.013 | -0.016 | 0.005 | 0.006 | -0.011 | -0.015 | 0.012 | 0.04 | -0.003 | -0.016 | 0.008 | 0.003 | -0.024 | 0.041 | -0.013 |
| EBP (UniProt Q15125) | 0.055 | 0.015 | -0.073 | -0.068 | 0.01 | -0.03 | -0.128 | 0.008 | 0.047 | 0.086 | -0.023 | 0.002 | 0.004 | -0.022 | 0.02 | 0.01 | -0.025 | -0.016 | -0.152 | 0.005 |
| FYCO1 isoform 4 (UniProt Q9BQS8) | 0.029 | 0.026 | 0.014 | -0.01 | -0.019 | -0.006 | -0.016 | -0.013 | 0.009 | 0 | -0.012 | -0.015 | 0.021 | -0.026 | 0 | 0.029 | -0.019 | -0.003 | -0.028 | 0 |
| EXOC4 (UniProt Q96A65) | 0.031 | 0.034 | -0.065 | 0.031 | 0.012 | -0.015 | -0.026 | -0.011 | 0.011 | -0.009 | -0.004 | -0.011 | 0.014 | -0.031 | -0.003 | -0.013 | 0.022 | -0.031 | 0.02 | 0.002 |
| EPHX2 (UniProt P34913) | -0.024 | 0.133 | 0.156 | 0.036 | -0.023 | -0.014 | 0.014 | 0.077 | -0.002 | -0.014 | 0.051 | -0.002 | -0.001 | -0.02 | 0.099 | 0.004 | -0.006 | 0.11 | 0.06 | 0.051 |
| GAPDH (UniProt P04406) | -0.007 | -0.032 | 0.031 | 0.006 | -0.006 | -0.005 | 0.028 | 0.027 | -0.034 | 0.003 | 0.037 | 0.021 | -0.006 | 0.02 | 0.008 | -0.01 | -0.008 | -0.037 | -0.014 | 0.009 |
| FANCD2 isoform 1 (UniProt Q9BXW9) | 0.059 | 0.002 | 0.019 | -0.049 | 0.01 | 0.006 | -0.092 | -0.062 | 0.095 | 0.036 | 0.01 | -0.009 | 0 | -0.066 | 0.048 | -0.02 | -0.068 | 0.071 | 0.011 | -0.008 |
| GEMIN2 (UniProt O14893) | 0.032 | 0.047 | -0.001 | 0.053 | 0.028 | 0.015 | -0.11 | -0.007 | 0.011 | 0.05 | -0.044 | 0.016 | 0 | -0.11 | 0.033 | -0.014 | -0.025 | -0.045 | 0.006 | 0.026 |
| EXTL2 (UniProt Q9UBQ6) | -0.02 | -0.037 | 0.072 | 0.103 | -0.443 | 0 | 0.092 | 0.003 | -0.007 | -0.049 | 0.217 | -0.056 | -0.015 | 0 | -0.077 | 0.021 | -0.146 | 0.014 | -0.04 | -0.071 |
| DUS3L (UniProt Q96G46) | -0.009 | -0.001 | 0.048 | 0.059 | 0.013 | 0.032 | -0.013 | -0.012 | -0.007 | 0.017 | 0.012 | -0.003 | 0.023 | -0.034 | -0.007 | 0.004 | -0.007 | 0.014 | 0.001 | -0.003 |
| FMNL1 isoform 3 (UniProt O95466) | -0.045 | 0.045 | -0.006 | -0.102 | -0.062 | -0.004 | 0.018 | -0.006 | 0.019 | -0.009 | 0.043 | -0.002 | 0.038 | -0.02 | 0.023 | 0.099 | 0.03 | 0.073 | 0.015 | 0.001 |
| EGLN1 (UniProt Q9GZT9) | 0.006 | 0.016 | 0.034 | 0.028 | -0.027 | 0.006 | -0.005 | 0.015 | -0.019 | -0.021 | -0.041 | 0.007 | 0.01 | 0.072 | 0.029 | 0.013 | -0.029 | 0.013 | 0.029 | 0.038 |
| FKBP1A (UniProt P62942) | -0.024 | 0.063 | 0.015 | -0.061 | 0 | 0.024 | 0.091 | -0.044 | 0.062 | 0.071 | 0.083 | -0.103 | 0.188 | -0.054 | 0.049 | -0.022 | -0.013 | 0.084 | 0.018 | 0.187 |
| ECH1 (UniProt Q13011) | -0.041 | -0.049 | -0.022 | 0.002 | -0.022 | 0.499 (active) | 0.232 | -0.009 | 0.017 | -0.007 | -0.035 | -0.02 | 0.064 | -0.036 | -0.033 | 0.04 | -0.02 | -0.017 | -0.018 | 0.013 |
